# Article PMC4336329 (PLoS ONE, 2015)
# Screen size: about 310,000 compounds; about 14,000 (4.5%) showed an effect of 50% or more. Effects have a minus sign here. The entries come from a sample that favours strong results as a whole.
# Target: human ether-à-go-go-related gene (hERG) potassium channel (human, UniProt Q12809)
# Experiment: primary screen, population patch clamp on CHO cells stably expressing hERG; higher = less effect of the substance
# 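Further: peak tail current of the secondary pulse compared with the same well before compound.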
# Chain of human ether-à-go-go-related gene (hERG) potassium channel (Q12809 whole entry, looked up): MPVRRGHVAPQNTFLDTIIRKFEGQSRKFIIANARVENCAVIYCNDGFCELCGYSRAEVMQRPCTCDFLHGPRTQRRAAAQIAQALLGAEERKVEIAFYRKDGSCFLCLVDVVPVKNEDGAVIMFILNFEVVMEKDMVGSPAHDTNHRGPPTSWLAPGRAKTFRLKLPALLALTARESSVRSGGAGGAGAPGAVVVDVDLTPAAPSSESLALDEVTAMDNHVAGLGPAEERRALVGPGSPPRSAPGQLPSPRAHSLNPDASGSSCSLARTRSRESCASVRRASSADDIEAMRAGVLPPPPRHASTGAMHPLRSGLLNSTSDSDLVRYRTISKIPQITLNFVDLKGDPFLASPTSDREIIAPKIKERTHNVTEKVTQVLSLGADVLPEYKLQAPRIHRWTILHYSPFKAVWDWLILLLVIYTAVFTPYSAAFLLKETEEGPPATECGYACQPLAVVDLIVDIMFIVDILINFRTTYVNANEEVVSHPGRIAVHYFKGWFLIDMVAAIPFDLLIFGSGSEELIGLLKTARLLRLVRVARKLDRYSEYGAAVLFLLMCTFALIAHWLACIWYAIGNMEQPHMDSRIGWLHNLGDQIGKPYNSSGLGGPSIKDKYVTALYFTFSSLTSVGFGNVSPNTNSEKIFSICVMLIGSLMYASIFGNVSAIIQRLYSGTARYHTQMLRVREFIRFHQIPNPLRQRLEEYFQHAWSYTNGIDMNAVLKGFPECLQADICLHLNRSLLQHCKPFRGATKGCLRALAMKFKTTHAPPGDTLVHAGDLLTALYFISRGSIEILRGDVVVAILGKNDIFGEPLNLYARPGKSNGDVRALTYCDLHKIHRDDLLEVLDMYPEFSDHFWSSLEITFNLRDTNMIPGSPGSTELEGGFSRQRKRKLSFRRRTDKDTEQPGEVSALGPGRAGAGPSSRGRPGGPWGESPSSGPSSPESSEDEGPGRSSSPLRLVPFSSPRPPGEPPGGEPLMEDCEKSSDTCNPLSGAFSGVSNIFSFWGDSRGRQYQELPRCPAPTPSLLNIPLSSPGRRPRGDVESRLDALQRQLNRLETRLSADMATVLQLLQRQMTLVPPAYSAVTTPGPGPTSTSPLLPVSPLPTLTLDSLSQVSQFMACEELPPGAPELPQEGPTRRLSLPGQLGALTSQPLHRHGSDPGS
row,SMILES,"hERG current change (%, negative = inhibition) at 10uM"
1,Cl.O=C(NCCCN1CCOCC1)C(=O)c1c[nH]c2ccccc12,-3.03%
2,CCOC(=O)C1(CCCc2ccccc2)CCN(C2CCC2)CC1,-74.8%
3,COc1ccc(CNCCC(c2ccc(OC(C)C)cc2)C(C)C)cc1OC (stereo not shown),-74.5%
4,Cc1ccc(CNC(=O)C2CCCN(Cc3cnn(-c4ccccc4)c3-n3cccc3)C2)cc1 (stereo not shown),-65.3%
5,Cc1ccccc1OCCCCN1CCCCC1,12.6%
6,COc1cccc(/C=N/Nc2ncc(C(F)(F)F)cc2Cl)c1O,36.1%
7,Cl.c1ccc(Nc2nc(N3CCOCC3)c3ccccc3n2)cc1,-14.2%
8,O=C(CN1CCc2ccccc2C1)Nc1ccc(Br)cc1,-34.2%
9,O=C(N/N=C/c1ccccn1)C(O)c1ccccc1 (stereo not shown),9.82%
10,CCOc1ccc2nc(NC(=O)Nc3cccs3)sc2c1,18%
11,Cc1nnc(N2CCC(C(=O)N3CCCCC3)CC2)c2nn(-c3ccc(Cl)cc3)c(C)c12,-73.9%
12,CCCn1c(NCc2cccc(OC)c2OC)nc2ccccc21,-13.9%
13,COc1ccc2nc3c(c(-c4ccccc4)c2c1)CCC3,-5.34%
14,COc1ccc(OC)c(CN2CCN(c3ccccc3OC)CC2)c1,-32.7%
15,Cc1ccc(/C=N/NC(=O)CSc2nnc(-c3ccccc3)n2-c2ccc(Cl)cc2)o1,-21.8%
16,COC(=O)C1=C(c2ccc(OC(F)(F)F)cc2)C[C@@H]2CC[C@H]1N2C(=O)NCc1cccc2ccccc12,20.4%
17,COC(=O)[C@@H](NC(=O)c1ccc2c(c1)S(=O)(=O)c1ccccc1C2=O)C(C)C,8.57%
18,CCOC(=O)C1C(=O)Nc2nc(C)nn2C1c1ccccc1 (stereo not shown),14.4%
19,Cc1cccc(NC(=O)COc2ccccc2C)n1,7.83%
20,COc1ccc(C(=O)N2CCN(Cc3ccccc3)CC2)cc1[N+](=O)[O-],-52%
21,COc1ccc(/C=C/C(=O)OCC(=O)Nc2c(C)cccc2C)cc1,12.5%
22,CCn1c(SCC#N)nc2ccccc2c1=O,2.7%
23,CC(=O)Nc1ccc(CN2CCC(CO)(CCOc3ccccc3)CC2)cc1,-69.9%
24,C[C@H]1CN=C(Nc2ccccc2)N1CCc1ccc(F)cc1,-46.3%
25,Cc1nc2ccc(NC(=O)c3nn(CC(C)C)c(=O)c4ccccc34)cc2s1,-26%
26,CC1CCCN(CCCNC(=O)C2CCCN(c3ncnc4c3nc3n4CCCCC3)C2)C1 (stereo not shown),-4.72%
27,COC(=O)C1=C(c2ccccc2)C[C@@H]2CC[C@H]1N2C(=O)NCc1cccc2ccccc12,-12.2%

row,SMILES,"hERG current change (%, negative = inhibition) at 10uM"
1,O=C(COC(=O)CCC1CCCC1)Nc1ccc(Cl)cn1,15.2%
2,CCN1CCN(CCNC(=O)Nc2ccc([N+](=O)[O-])cc2)CC1,-12.2%
3,COc1ccc(CCCC(=O)Nc2cc(C)ccc2OC)cc1,-14.2%
4,CCN(CC(=O)NCc1ccc(Cl)cc1)C(=O)COc1ccc(C)cc1C,-78.4%
5,CCc1nnc(NC(=O)c2c(-c3ccccc3)noc2C)s1,10.2%
6,CCOc1cc(/C=N\NC(=O)CC(=O)NCCc2ccccc2)ccc1O,1.94%
7,CC1CCN(S(=O)(=O)c2ccc(NC(=O)CN3CCN(C)CC3)cc2)CC1,-16%
8,CCN(CC)S(=O)(=O)c1ccc(NC(=O)CNC2CCCCC2)cc1.O=C(O)C(=O)O,-7.08%
9,COc1ccc(C2=NS(=O)(=O)N(C)C(C(=O)NCc3ccccn3)=C2)cc1,-33.9%
10,Cc1cccc(C)c1OCCNC(=O)OCc1ccccc1,-6.74%
11,COc1ccc(C2c3ccc(O)cc3Oc3ncn(CCCO)c(=N)c32)cc1OC (stereo not shown),-6.28%
12,Br.CN1CCN(CC(=O)c2cc(C(C)(C)C)c(O)c(C(C)(C)C)c2)CC1,-13.3%
13,O=C(O)CN1CCN(CC(=O)O)CCN(CC(=O)O)CCN(CC(=O)O)CC1,7.18%
14,O=C1CCCCC1Oc1ccc2ccc(=O)oc2c1 (stereo not shown),19.6%
15,CCOC(=O)C1=C(C)Nc2nc(SCC)[nH]c(=O)c2C1c1ccncc1 (stereo not shown),-7.65%
16,COc1ccccc1NC(=O)c1cc(Cl)ccc1NC(=O)c1ccco1,-1.81%
17,CCc1onc(C)c1C(=O)Nc1ccc(N2CCOCC2)cc1,15%
18,Cc1nc(NCCCn2ccnc2)c2ccccc2n1.Cl,3.46%
19,O=P(Oc1ccccc1)(Oc1ccccc1)c1ccccc1,-21.8%
20,CC(C)OC(=O)CN1CCN(c2ccc(Cl)cc2)CC1,1.73%
21,COc1ccc(C(CNC(=O)c2ccc(Cl)c(NC(=O)c3cccs3)c2)N2CCCC2)cc1 (stereo not shown),-70.9%
22,CN(C)c1ccc(CN(C(=O)COc2ccc(F)cc2)C2CCS(=O)(=O)C2)cc1 (stereo not shown),-16.6%
23,CSc1ccc(S(=O)(=O)N2CCC(C(=O)NC3CC3)CC2)cc1,-7.17%
24,COc1ccc(NC(=O)CCN2CCCC(C)C2)cc1 (stereo not shown),-23.2%
25,Cc1ccc(S(=O)(=O)N(CC(=O)O)Cc2ccccc2F)cc1,3.18%
26,O=C1OC2(c3ccccc3)C3CCCC2C13,11.1%
27,CC1(C)O[C@@H]2C[C@H]3[C@@H]4CCC5=CC(=O)C=C[C@]5(C)[C@@]4(F)[C@@H](O)C[C@]3(C)[C@]2(C(=O)CO)O1,13.7%

row,SMILES,"hERG current change (%, negative = inhibition) at 10uM"
1,CC(C)c1ccc(NC(=O)NCc2ccc3c(c2)OCO3)cc1,13.4%
2,COc1cc(-c2nc3sc(C)c(C)c3c(=O)o2)cc(OC)c1OC,19%
3,Cc1ccc(N(CC(=O)N/N=C/c2cccnc2)S(=O)(=O)c2ccccc2)cc1,-52%
4,CC(=O)Nc1ccc(C(=O)Nc2cccc(S(=O)(=O)NC3=NCCC3)c2)cc1,4.95%
5,C=CCc1ccc(OCC(O)COCC)c(OC)c1 (stereo not shown),-3.56%
6,O=C(Nc1nnc(C2=COCCO2)o1)c1ccc(Br)cc1,-0.63%
7,Cc1cc(C)n(-c2ccc(C(=O)N3CCc4ccccc43)cc2)n1,-3.89%
8,CN1CCN(c2nc(-c3cccnc3)nc3ccccc23)CC1,-48.5%
9,O=C(NC1CN2CCC1CC2)c1cccc(Cl)c1 (stereo not shown),3.72%
10,COc1ccc(/C=N/Nc2cc(C)nc3ccc(OC)cc23)c(OC)c1,-50.1%
11,CN(C)S(=O)(=O)c1cccc(NC(=O)COC(=O)c2cc(=O)c3ccccc3o2)c1,11.3%
12,O=C(NC1CC2CCCC(C1)N2S(=O)(=O)c1ccccc1)c1ccccc1 (stereo not shown),-44%
13,CCCCc1ccc(NC(=O)C(=O)NCCN2CCN(Cc3ccc([N+](=O)[O-])cc3)CC2)cc1,-66.7%
14,Cc1ccc2nc(C)cc(Nc3ccc4c(c3)OCCO4)c2c1.Cl,-58.2%
15,Cc1cc(C)n2nc(SCC(=O)N/N=C/c3ccccn3)nc2n1,3.74%
16,COc1ccc(CCC(=O)NCCS(=O)(=O)N2CCN(c3ccc(F)cc3)CC2)cc1,-58.8%
17,COc1cc(CNc2cccc(C(=O)O)c2)cc(Br)c1OCC(=O)NC(C)(C)C,2.52%
18,CC(C)NC(=O)c1ccc(CN2CCC(Cc3ccccc3)CC2)cc1,-37.2%
19,COc1ccc(C(=O)NC(=S)Nc2ccc3[nH]c(=O)[nH]c3c2)c(OC)c1,5.35%
20,Cc1cc2nc3n(c2cc1C)CC1CC(C(=O)NCC2CC2)N(C)C31 (stereo not shown),-1.83%
21,Cc1ccc(CCNC(=O)C2CCCN(C(=O)N(C)C)C2)cc1 (stereo not shown),8.01%
22,CNc1ccccc1C(C)(C)c1cc(C)[nH]n1,22.6%
23,COc1ccc(Nc2nc(NCc3ccco3)nc(N/N=C/c3ccccc3F)n2)cc1,-12.3%
24,Cc1ccc(OCC(=O)N(Cc2ccc(C)o2)C2CCS(=O)(=O)C2)cc1 (stereo not shown),-52.3%
25,O=C(CCc1nc2ccccc2c(=O)[nH]1)NNC(=O)COc1ccc(Br)cc1,6.48%
